ELG1 DNA repair: qHTS screen for small molecules that inhibit ELG1-dependent DNA repair in human embryonic kidney (HEK293T) cells expressing luciferase-tagged ELG1; HEK293T ELG1-luciferase reporter, luminescence, 16 h; DNA damage induced by 5-fluorouridine; 330,000 compounds, 2.3% hits; AID 504467, 2011; Potency, µM (series often up to 46.1 µM), for inactives: at the top dose activity change, negative = inhibition, most hits filed as inhibitors; also: % is scaled to controls: 0 for no effect and ±100 for the full control effect; nearly all actives have a fitted effect of over 55% in size
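5-Fluorouridine DNA damage + compound/DMSO, 2,000 cells/well, 16 h, 37 °C/5% CO2. ONE-Glo, 30 min RT, luminescence. Readout = decrease in reporter signal.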
Rab9 prom act: qHTS Assay for Rab9 Promoter Activators; Huh7 Rab9 promoter-luciferase reporter, luminescence, 24 h; Potency, µM (top dose mostly 9.22 µM), for inactives: at the top dose activation, negative = inhibition, usual class: activators; 320,000 compounds, 2.8% hits; also: % of control where 0% means no effect; nearly all actives have a fitted effect of over 60% in size
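Rab9 promoter-driven luciferase in stably transfected Huh7 cells; 1500 cells/well rested 2 h, exposed to compound in DMSO for 24 h at 37 °C, 5% CO2. Luminescence read 10 min after adding luciferase reagent at ambient temperature.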
SMN2 splice enh: qHTS Assay for Enhancers of SMN2 Splice Variant Expression; HEK293 SMN2-luciferase splicing reporter, luminescence, 30-36 h; Potency, µM (highest dose often 46.1 µM), for the others: top-dose activity change, positive = activation, most hits filed as activators; 210,000 compounds, 2.8% hits; AID 1458, 2008; also: % of control where 0% means no effect; nearly all actives have a fitted effect of over 55% in size
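qHTS luciferase splicing reporter: luminescence rises when SMN2 exon 7 is included in transfected HEK293 cells. Compound exposure lasted 30-36 h at 37C, with 4.5 mM final sodium butyrate as control, followed by a ONE-Glo read.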
ELG1 genotoxic: qHTS screen for small molecules that induce genotoxicity in human embryonic kidney (HEK293T) cells expressing luciferase-tagged ELG1. Potency, µM (top dose mostly 46 µM), without a hit: at the top dose activity change, positive = activation, actives largely listed as activators. 330,000 compounds, 1.3% hits. HEK293T ELG1-luciferase reporter, luminescence, 16 h. AID 504466, 2011; also: % of control where 0% means no effect; nearly all actives have a fitted effect of over 60% in size
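16 hr compound incubation (37 °C, 5% CO2) of HEK293T cells carrying luciferase-tagged ELG1; luciferase then measured by ONE-Glo luminescence after 30 min at RT.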
NPC1 prom act: qHTS Assay for NPC1 Promoter Activators. 320,000 compounds, 2.4% hits. Potency, µM (highest dose often 9.22 µM), inactives show at the highest dose activation, usual class: activators. Huh7 NPC1 promoter luciferase reporter, 24 h; also: % of control where 0% means no effect; nearly all actives have a fitted effect of over 60% in size
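In 1536-well qHTS, Huh7 cells harboring an NPC1 promoter–luciferase construct received compound for 24 h; activation was quantified by luminescence following luciferase reagent addition.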
FLuc modulator: qHTS profiling assay for firefly luciferase inhibitor/activator using purifed enzyme and Km concentrations of substrates (counterscreen for miR-21 project); Potency, µM (doses to about 57.5 µM), without a hit: at the top dose activity change, negative = inhibition, actives largely listed as inhibitors; Luciferin 4-monooxygenase (Photinus pyralis), P08659; purified FLuc, Km substrates, luminescence inhibition; 360,000 compounds, 6.9% hits;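 also: plate controls were vehicle for no effect and reference inhibitor for full effect; nearly all actives have a fitted effect of over 55% in size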
Target sequence (P08659 whole entry, looked up): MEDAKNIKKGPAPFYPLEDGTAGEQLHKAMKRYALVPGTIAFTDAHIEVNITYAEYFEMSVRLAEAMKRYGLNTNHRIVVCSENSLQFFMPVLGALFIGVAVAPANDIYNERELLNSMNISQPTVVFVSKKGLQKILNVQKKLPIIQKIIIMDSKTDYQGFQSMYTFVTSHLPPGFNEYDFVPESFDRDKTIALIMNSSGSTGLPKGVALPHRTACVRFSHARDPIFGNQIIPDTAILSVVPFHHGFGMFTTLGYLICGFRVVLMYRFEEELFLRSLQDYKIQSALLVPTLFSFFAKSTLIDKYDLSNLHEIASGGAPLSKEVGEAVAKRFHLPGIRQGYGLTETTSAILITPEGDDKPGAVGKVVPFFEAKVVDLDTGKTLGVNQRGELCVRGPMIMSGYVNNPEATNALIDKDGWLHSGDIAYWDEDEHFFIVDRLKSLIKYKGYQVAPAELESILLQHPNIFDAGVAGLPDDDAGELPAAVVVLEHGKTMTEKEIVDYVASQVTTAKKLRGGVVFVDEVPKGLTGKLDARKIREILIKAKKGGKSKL
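Biochemical qHTS of compounds, final roughly 60 µM downward over six points, against 10 nM purified firefly luciferase using Km concentrations of substrates (10 uM D-luciferin, 10 uM ATP) in Tris acetate pH 7.5 buffer; luminescence output.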
* marks the source's active call; other numbers are inactive results; ? = inconclusive; . = no result given; [ ] = remark or other dose. Hits are enriched below; roughly 9.3% of the tested compounds scored in any of these assays. Calls follow the shape of the dose curve; as a rule, active = well fitted curve in the direction sought with a large enough effect; inconclusive = small, poorly fitted or top-dose-only effect, or another doubt; inactive = no such curve, though single readings can be large; an effect the other way counts as inactive or inconclusive. Potency is read from the fitted curve at half-maximal effect.

SMILES	ELG1 DNA repair	Rab9 prom act	SMN2 splice enh	ELG1 genotoxic	NPC1 prom act	FLuc modulator
O=C(O)c1cc(Cl)ccc1Cl	.	.	1.0%	.	.	.
C=CCn1c(O)c(C(C)=Nc2cccc(C(F)(F)F)c2)c(=O)[nH]c1=O	-7.6%	-3.0%	.	-3.0%	0.1%	0.2%
CCN(N=O)C(N)=O	.	.	7.1%	.	.	.
Nc1ccccc1C(=O)OCCOc1ccccc1	?	0.398µM*	7.94µM*	0.92µM*	0.355µM*	0.601µM*
Cc1ccc(C(=O)n2c(N)nc3ccccc32)cc1	?	0.1µM*	0.398µM*	0.206µM*	?	0.19µM*
Clc1ccc(Cn2ccnc2)cn1	-16.5%	2.2%	.	0.7%	-6.8%	-0.3%
C=CCOC(=O)c1ccccc1N	2.4%	1.7%	-1.7%	3.4%	1.5%	-1.7%
CCCCn1c(C)c(C(=O)OCC)c2c(CN3CCOCC3)c(O)ccc21	?	-5.0%	?	-5.7%	-2.9%	?
CC(C)(C)c1ccc(OCCON2C(=O)CCC2=O)c(Cl)c1	?	0.4%	-5.6%	?	-8.7%	15.1µM*
CC(Cc1ccccc1)NC(=O)/C=C/C(=O)O (stereo not given)	-2.0%	-1.7%	3.4%	0.2%	-0.2%	-6.1%
CCC(Oc1cc(Cl)ccc1Cl)C(=O)N1CCC2(CC1)OCCO2 (stereo not given)	?	1.78µM*	.	?	0.891µM*	10.7µM*
O=C1NC(=O)N(CC2CCCO2)C(=O)/C1=C/c1cccs1 (stereo not given)	?	-2.0%	.	8.0%	-1.2%	?
COc1ccc(NC(=O)CCc2nc(C3=CCN(Cc4cccc(C)c4)CC3)no2)c(OC)c1	.	.	.	.	.	-16.0%
Nc1nc(=S)c2ncn([C@H]3O[C@@H](CO)[C@@H](O)[C@@H]3O)c2[nH]1	.	.	-49.9%[20.6 µM]	.	.	.
COC(=O)[C@H]1C[C@@H]1[C@H](NP(=O)(c1ccccc1)c1ccccc1)c1ccccc1	13.3%	-2.6%	-15.0%	-0.4%	-1.8%	3.2%
Cc1ccc2scc(N3CCN(C)CC3)c(=O)c2c1	.	.	.	.	.	12µM*
COc1ccc2c(c1)NP(=S)(Oc1ccccc1)N2 (stereo not given)	?	-0.4%	.	?	19.2%	6.75µM*
CC(C)(C)n1cc(C(=O)c2ccc3ccccc3c2O)cn1	?	0.562µM*	-71.9%	?	0.447µM*	0.675µM*
c1cncc(CNc2cc(-c3ccc4c(c3)OCO4)ncn2)c1	.	.	10µM*	.	.	.
CC(C)COP(=O)(OCC(C)C)C(Nc1ccccc1)c1ccccc1 (stereo not given)	?	-0.5%	.	-8.9%	-6.5%	0.2%
C[C@@H]1O[C@H](O[C@@H]2CC[C@@]3(C=O)[C@H]4CC[C@@]5(C)[C@@H](C6=CC(=O)OC6)CC[C@@]5(O)[C@@H]4CC[C@]3(O)C2)C[C@H](O)[C@@H]1O	.	.	-34.0%[20.6 µM]	.	.	.
COC(=O)C1=C(N)OC(C)=C(C(C)=O)C12C(=O)N(C)c1ccccc12 (stereo not given)	-0.4%	5.0%	5.8%	3.5%	4.0%	-2.1%
CCOc1ccccc1CNCCc1ccc2c(c1)OCO2	-4.2%	-1.7%	.	-9.4%	-2.7%	3.3%
Cc1ccsc1CNCCc1ccccc1F	1.3%	4.6%	.	-10.5%	-2.5%	5.0%
Cc1ccc(-c2nn(C)c(=O)c3ccccc23)cc1CNC(=O)/C=C/c1ccccc1	16.4µM*	10.0%	-20.3%	-6.5%	-6.3%	?
SMILES	ELG1 DNA repair	Rab9 prom act	SMN2 splice enh	ELG1 genotoxic	NPC1 prom act	FLuc modulator
CN[C@H]1C[C@H]2O[C@@](C)([C@H]1OC)n1c3ccccc3c3c4c(c5c6ccccc6n2c5c31)C(=O)NC4	0.517µM*	-37.5%	-96.7%	-15.6%	-43.1%	-6.1%
CCN(CC)C(=O)Oc1cc2c(-c3cc4cccc(OC)c4o3)cc(=O)oc2cc1C	?	0.2%	.	-7.1%	10.8%	-2.2%
Cc1ccccc1C(=O)NC(Oc1ccccc1)C(Cl)(Cl)Cl (stereo not given)	14.9%	-4.7%	-15.3%	0.8%	0.9%	1.3%
COCCCn1c(N)c(C(=O)Nc2ccccc2)c2nc3ccccc3nc21	16.4µM*	2.1%	.	2.3%	-5.2%	1.7%
COc1cccc(-n2c(=S)[nH]c3ccccc3c2=O)c1	?	2.1%	9.1%	7.4%	-0.3%	3.1%
O=C1Nc2ccccc2/C1=C/c1nc2ccccc2c(=O)n1-c1ccc(O)cc1	18.3µM*	-13.9%	.	-6.3%	-2.9%	-3.7%
Cc1c(C(=O)N2CCOCC2)sc2nc(-c3ccccc3)cn12	?	2.51µM*	?	?	3.98µM*	16.9µM*
COc1ccc(C(=O)CCNc2ccc(F)cc2)cc1	?	2.82µM*	.	?	?	?
CCCC1=Nc2cc(C(=O)NC3CCC(C)CC3)ccc2Sc2ccccc21 (stereo not given)	.	.	-9.9%	.	.	-11.2%
CCCn1c(=O)n(C)c(=O)c2c(SCC(=O)NC34CC5CC(CC(C5)C3)C4)nc(CC(C)C)nc21	23.1µM*	-0.3%	-30.9%	-11.6%	0.0%	2.1%
O=C(Oc1ccc2cc(Br)ccc2c1)N1CCCCCC1	?	3.98µM*	?	23.1µM*	?	6.75µM*
COc1ccc(CCn2c(O)c(/C=N/N3CCOCC3)c(=O)[nH]c2=O)cc1OC	18.3µM*	-5.2%	.	-6.5%	-3.6%	5.0%
CCNC(=S)N(C)CCc1cc2c(c(OC)c1C=C1C(=O)N(C)C(=O)N(C)C1=O)OCO2	?	-5.5%	.	2.4%	-2.6%	4.9%
C#CCOc1ccc2c(c1)c(C(C)=O)c(C)n2Cc1ccccc1	20.6µM*	-0.3%	.	-3.5%	-4.2%	0.7%
CP(=O)(O)CN1CCCCC1	7.4%	-0.4%	9.5%	20.3%	-3.8%	-1.5%
BrCC1C[n+]2c(SCc3ccccc3)nc3sc4c(c3c2O1)CCCC4 (stereo not given)	0.0%	0.3%	.	?	4.5%	?

Compound activity from PubChem BioAssay.
